The full list was thinned out, with hits kept by preference.
Dicer processing – blocks human Dicer maturation of pre-miR-21 | Q9UPY3 | cat-ELCCA pre-miR-21 Dicer processing, chemiluminescence; stronger effect = higher value | z-score at 25 µM | actives 6% (n = 47,000) | AID 1347074; in the data active = z-score above about 3, passing the limit was not always enough;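 note: higher signal means more uncleaved substrate so more Dicer inhibition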
Large screens that a line does not name were inactive.

Cc1cc(NC(=O)N(C)C)nn1-c1ccccc1	none
COCCOC(=O)C1=C(C)NC2=C(C(=O)CC(c3cccs3)C2)C1c1ccc(O)cc1 (stereo not drawn)	Dicer processing 3
COc1cc(O)ccc1C1Nc2ccccc2-c2cc(C)nn21 (stereo not drawn)	none
Cc1cccc(CN2CCN(Cc3c[nH]c4ccccc34)CC2)c1	none
CCCCc1nc2ccccc2n1C(C)C(=O)O (stereo not drawn)	none
CC(=O)Nc1c(C)c(C)c(C)c(C)c1NC(C)=O	none
CNC(=S)N/N=C/c1c(O)ccc2ccccc12	none
Cc1ccc2oc(-c3ccccc3)cc(=O)c2c1	Dicer processing 4.7
CCN1CCN(c2ncc3c(n2)CC(/C=C/c2ccccc2)CC3=O)CC1 (stereo not drawn)	none
Cc1ccc(S(=O)(=O)Nc2ncccc2OCc2ccc(Cl)c(Cl)c2)cc1	none
S=C(N/N=C/c1ccccc1)Nc1ccccc1	none
O=C(Cn1cnc([N+](=O)[O-])n1)OCCCc1ccccc1	Dicer processing 3.5
CCCOC(=O)C1=C(C)NC2=C(C(=O)CC(c3cccs3)C2)C1c1coc2ccc(C)cc2c1=O (stereo not drawn)	none
Cc1ccc(N2C(=O)c3oc4ccccc4c(=O)c3C2c2cccc(Br)c2)nc1 (stereo not drawn)	none
Fc1ccc(/C=N/Nc2nc(-c3ccccc3)cs2)cc1	Dicer processing 6.8
OC[C@H]1OC(n2cnc3c(N[C@H]4CCC[C@@H]4O)ncnc32)[C@H](O)[C@@H]1O (stereo partly drawn)	none
CC(C)CCNc1nc2c(c(=O)[nH]c(=O)n2C)n1CCO	none
Nc1ccccc1-c1nc(-c2cccc([N+](=O)[O-])c2)no1	none
COc1cc(C(CC(=O)O)CC(=O)N2CCC(n3cccc3)CC2)cc(OC)c1OC (stereo not drawn)	none
CC1=C(C#N)C(c2ccccc2F)C2=C(CCCC2=O)N1 (stereo not drawn)	none
COC(=O)CN1C(=O)Nc2ccc(Br)cc2C1c1ccccc1 (stereo not drawn)	none
CCOC(=O)N1CCc2c(sc3ncn(CC(N)=O)c(=O)c23)C1	none
CCOC(=O)CNC(=O)c1ccccc1	none
O=C1CS/C(=N\N=C\c2ccccc2)N1c1cc(C(F)(F)F)ccc1Cl	none
Cc1ccc(S(=O)(=O)Nc2ccc(O)c3ncccc23)cc1	Dicer processing 15.4
Cc1ccc(O)c(-c2ccnc3cc(-c4ccccc4)nn23)c1	none
O=C(COc1ccccc1)Nc1cccc(F)c1C(=O)O	none
CCOC(=O)C1=C(C)NC2=C(C(=O)CC(c3cccs3)C2)C1c1ccc(F)cc1 (stereo not drawn)	none
Cc1ccc(-n2nc(C)c3c2CC(c2ccco2)CC3=O)cc1 (stereo not drawn)	none
CCc1oc(C(=O)O)cc1CN1CCOCC1	none
O=C(O)c1cc(Cl)ccc1I	none
Fc1cccc(Cl)c1Cn1nnc(-c2cc(C(F)(F)F)cc(C(F)(F)F)c2)n1	none
Cc1ncc(CN2CCSCC2)c(CO)c1O	none
COc1ccc(C(=O)N2CCN(c3ncnc4cc(C(C)(C)C)sc34)CC2)cc1OC	none
O=C(NCc1ccco1)c1cc2n(n1)C(C(F)(F)F)CC(c1ccc(Br)cc1)N2 (stereo not drawn)	Dicer processing 3.5
O=c1c(-c2ccccc2)c(O)nc2sc3ccccc3n12	none
Cc1nc2c(ccc3nc(NC(=O)c4ccc(N5C(=O)CCC5=O)cc4)sc32)s1	none
COc1ccc(N=Nc2c(O)c(O)cc3ccccc23)cc1	none
CCOC(=O)C(O)(NC(=O)c1ccc(C)cc1)C(F)(F)F (stereo not drawn)	none
CC1CCN(c2nc3ccccc3nc2SCC(=O)N2CCOCC2)CC1	Dicer processing 3.9
COc1cc(C2Nc3ccccc3NC3=C2C(=O)CC(c2ccccc2)C3)cc(Cl)c1O (stereo not drawn)	Dicer processing 3.2
Nc1nc2nc(-c3cccc(Br)c3)cc(C(F)(F)F)n2n1	Dicer processing 4.9
N/C(=N\S(=O)(=O)c1cc(Cl)c(Oc2ccc([N+](=O)[O-])cc2Cl)c(Cl)c1)c1ccncc1	none
O=C(CC1(O)C(=O)N(CCc2ccccc2)c2ccc(Br)cc21)c1cccs1 (stereo not drawn)	none
COC(=O)C1=C(C)NC(C)=C(C(=O)OC)C1	none
Cc1nn(-c2ccccc2)nc1-c1n[nH]c(=S)n1-c1ccc(Cl)cc1	none
O=C(OCc1ccc(Cl)cc1)c1cnc(Sc2ccc(Cl)cc2)nc1C(F)(F)F	none
CCOC(=O)c1cnc2cc(C)[nH]n2c1=O	none
O=C(c1ccc(Cl)cc1)N1CCC(n2nnc3ccccc32)CC1	none
CC(C)(C)NC(=S)N/N=C/c1ccccc1Cl	none
CC1(C)COC(c2sccc2C(=O)O)=N1	none
CCN(CC)CCn1c(NCc2ccc(Br)cc2)nc2ccccc21	none
O=C1c2ccccc2C(=O)N1CNc1ccc(Oc2ccccc2)cc1	Dicer processing 3.8
Cc1nc(C)c(-c2csc(Nc3ccc(N(C)C)cc3)n2)s1	Dicer processing 4.08
COc1ccccc1NC(=O)CSC1=NCCS1	Dicer processing 4.2
COC(=O)c1ccc(C(C)N(C)C)o1 (stereo not drawn)	none
CCN1C(=O)C2(/C(=C(/O)c3ccccc3)C(=O)C(=O)N2CCN2CCOCC2)c2ccccc21 (stereo not drawn)	none
O=C1CC(c2ccc(Cl)cc2)c2cc3c(cc2N1)OCO3 (stereo not drawn)	Dicer processing 3.59
CN(C)C(=O)Cc1coc2ccc3ccccc3c12	none
Cc1ccc2nc3c(nc2c1C)C(O)=C3O	Dicer processing 4.2
Cc1ccsc1/C=C/c1cc(C(F)(F)F)[nH]c(=O)n1	none
Cc1cnc(NS(=O)(=O)c2ccccc2)c(Br)c1	none
O=C(O)c1nccnc1C(=O)Nc1cc(Cl)c(-n2cccc2)cc1Cl	none
CCOc1cc(S(=O)(=O)n2cc(C)nc2CC)ccc1Br	none
CN(C)c1ccc(CN2CCOC(=O)C2=O)cc1	none
CCOC(=O)CN1C(=O)C(C(C)C)Oc2c(C(C)C)cccc21 (stereo not drawn)	none
CCCCSc1nnc2[nH]c(=O)cc(N)n12	none
O=S(=O)(c1ccc(NC(=S)NC2CCCC2)cc1)N1CCCCC1	none
OC(COc1ccc2oc3c(c2c1)CCCC3)CN1CCN(c2ccccc2)CC1 (stereo not drawn)	Dicer processing 3.1
COc1ccccc1NC(=S)NC(c1ccccc1)c1ccccc1	none
O=C(c1ccco1)N1CCCn2c(SCc3ccccc3)nnc21	none
Cc1cccc(C)c1NS(=O)(=O)c1ccc(NS(=O)(=O)c2ccccc2)cc1	none
O=c1oc(-c2ccccc2Cl)nc2ccc(I)cc12	none
Cc1ccc2oc(=O)n(Cc3ccc(F)cc3)c2c1	none
CCCOC(=O)C1=C(C)NC2=C(C(=O)CC(c3ccccc3OC)C2)C1c1coc2ccccc2c1=O (stereo not drawn)	Dicer processing 6
O=C(CCn1nnc(-c2cccc(Cl)c2Cl)n1)NNC(=S)Nc1ccc(Cl)c(Cl)c1	Dicer processing 9.44
Cc1ccc(C2Nc3ccc(C(=O)c4ccccc4)cc3NC3=C2C(=O)CCC3)o1 (stereo not drawn)	none
COc1ccc(C2Nc3ccc(Br)cc3C(c3ccccc3)N2CC(=O)O)cc1 (stereo not drawn)	none
COC(=O)c1sccc1N/N=C/c1ccc(F)cc1	none
CC(/C=C/c1ccccc1)=N\OC(=O)c1ccccc1Cl	none
